Data as given in PubChem BioAssay (Tox21).
Results filed as inconclusive are left out. Unmarked numbers belong to inactive results. The source made the active and inactive calls. Calls come from the whole dose curve; as a rule, active = well fitted inhibition curve with a large enough effect in the signal ratio in the repeat runs (not every such curve was filed as active); inconclusive = weak or mixed curves, or effect the other way; inactive = no such curve, though single readings can be large or run the other way; the % refers to the signal ratio.

target: Bile acid receptor (Homo sapiens) (UniProt Q96RI1); test: qHTS assay to identify small molecule antagonists of the farnesoid-X-receptor (FXR) signaling pathway (AID 743217); conditions: HEK293T FXR-UAS-bla, beta-lactamase ratio, CDCA-stimulated, 16 h; series mostly up to 62.6 µM; activity change, negative = inhibition: at the top concentration
Sequence (Q96RI1 whole entry, looked up): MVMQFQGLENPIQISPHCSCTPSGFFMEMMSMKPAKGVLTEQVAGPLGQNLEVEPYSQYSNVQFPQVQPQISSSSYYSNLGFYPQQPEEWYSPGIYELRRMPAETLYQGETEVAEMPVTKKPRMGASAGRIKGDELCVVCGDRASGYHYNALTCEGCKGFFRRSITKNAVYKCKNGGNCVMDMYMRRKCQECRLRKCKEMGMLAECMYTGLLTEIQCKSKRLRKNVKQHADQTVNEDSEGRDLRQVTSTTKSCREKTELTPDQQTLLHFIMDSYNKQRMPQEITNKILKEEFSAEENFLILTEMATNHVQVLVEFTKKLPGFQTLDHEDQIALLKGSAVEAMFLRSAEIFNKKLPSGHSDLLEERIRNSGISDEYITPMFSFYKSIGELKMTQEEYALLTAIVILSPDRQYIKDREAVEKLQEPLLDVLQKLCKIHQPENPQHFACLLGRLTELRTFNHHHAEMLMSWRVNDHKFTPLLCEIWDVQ
Description: U.S. Tox21 Program National Center for Advancing Translational Sciences [NCATS] NIH Chemical Genomics Center [NCGC] U.S. Environmental Protection Agency [EPA] National Institutes of Environmental Health Sciences [NIEHS] National Toxicology Program [NTP] U.S. Food and Drug Administration [FDA] Tox21 Assay Overview: The farnesoid-X-receptor (FXR), a nuclear hormone receptor, is highly expressed in liver, intestine, kidney and adrenal cortex. Natural ligands of FXR are the bile acids (Cholic acid, Chenodeoxy cholic acid etc). FXR is an important regulator of diverse metabolic pathways, including the bile acid homeostasis, lipid and glucose metabolisms. FXR regulates the expression of target genes by binding either as a monomer or as a heterodimer with the retinoid X receptor (RXR). Numerous studies have reported that FXR exerts protective function during cholestasis, diabetes, liver regeneration, and cancer. To identify compounds that inhibit FXR signaling, GeneBLAzer FXR-UAS-bla HEK 293T cell line (Invitrogen, Carlsbad, CA) containing a beta-lactamase reporter gene under the control of a UAS response element was used to screen the Tox21 10K compound library.
Tox21 Assay Protocol Summary: FXR-bla cells were dispensed at 5000 cells/5uL/well in 1536-well black wall/clear bottom plates using a Multidrop Combi (Thermo Fisher Scientific, Waltham, MA) dispenser. After the assay plates were incubated at 37C and 5% CO2 for 5 h, 23 nL of compounds dissolved in DMSO, positive controls or DMSO only was transferred to the assay plate by a Pintool station (Kalypsys, San Diego, CA), followed by addition of 1 uL Chenodeoxycholic acid (50 uM, final concentration in the wells). The assay plates were incubated at 37C for 16 h. After 1 uL of LiveBLAzerTM B/G FRET substrate was added using a Bioraptr Flying Reagent Dispenser (FRD) workstation (Beckman Coulter, Indianapolis, IN), the plates were incubated at room temperature for 2 h, and fluorescence intensity was measured by an Envision plate reader (PerkinElmer, Shelton, CT).
% is set by controls: 0 for no effect and ±100 for the full control effect; potency is the fitted concentration of half-maximal effect.

Going from `Cc1cccc(C)c1OCC(C)N` (stereo not given) to `COc1cc(N)ccc1C`, the “activity change, negative = inhibition” value rises from 2.01% to 3.48%.

First: c1ccc2c(c1)ccc1c3ccccc3ccc21
Second: O=C1c2ccccc2C(=O)C1c1ccccc1
The “activity change, negative = inhibition” value of the first is lower: -0.125% for the first, 1.76% for the second.

First: NNc1nnc(NN)c2ccccc12
Second: O=C(NCCc1c[nH]c2ccccc12)c1cccnc1
The “activity change, negative = inhibition” value of the first is lower: 1.38% for the first, 5.12% for the second.

First: C#CC(C)N(C)C(=O)Nc1ccc(Cl)cc1 (stereo not given)
Second: O=C(NCCN1CCOCC1)c1ccc(Cl)cc1
The “activity change, negative = inhibition” value of the first is higher: 4.85% for the first, -9.08% for the second.

Compared with `Cc1ccsc1/C=C/C1=NCCCN1C`, `Cc1ccc(C=O)cc1C` is higher in “activity change, negative = inhibition” value: -4.26% for the first, -0.579% for the second.

Compared with `CC(=O)c1ccc2c(c1)Cc1ccccc1-2`, `COC(=O)c1ccccc1C(=O)c1ccc(OCCN2CCCCC2)cc1` is lower in “activity change, negative = inhibition” value: -0.397% for the first, -4.1% for the second.

Going from `CNC(=O)[C@H]1O[C@@H](n2cnc3c(NCc4cc(Cl)ccc4OCc4cc(C)no4)ncnc32)[C@H](O)[C@@H]1N` to `CC1=C(C(=O)O)N2C(=O)[C@@H](NC(=O)[C@H](N)c3ccc(O)cc3)[C@H]2SC1`, the “activity change, negative = inhibition” value rises from 5.93% to 7.24%.

First: CCCCCCOC(=O)CC
Second: CCCOC(OCCC)OCCC
The “activity change, negative = inhibition” value of the first is higher: 7.73% for the first, 2.13% for the second.

First: CC(COC(C)(C)C)OCCCO (stereo not given)
Second: CN(C)CCOCCO
The “activity change, negative = inhibition” value of the first is lower: -6.98% for the first, -1.66% for the second.

Compared with `CCCC(=O)C(C)=O`, `NS(=O)(=O)c1ccc(NC(=O)CCC(=O)O)cc1` is higher in “activity change, negative = inhibition” value: 0.313% for the first, 1.95% for the second.

First: CC(C)CC(C)CC(C)CC(C)COC(=O)c1ccccc1C(=O)OCC(C)CC(C)CC(C)CC(C)C (stereo not given)
Second: CCN(C)C(=O)Oc1cccc([C@H](C)N(C)C)c1
The “activity change, negative = inhibition” value of the first is lower: -1.03% for the first, 1.55% for the second.

Going from `COc1cc(C(=S)N2CCOCC2)cc(OC)c1OC` to `CCN1CCc2nc(N)oc2CC1`, the “activity change, negative = inhibition” value falls from 5.67% to 0.0825%.

Compared with `C=C(C)C(=O)OCCOP(=O)(O)OCCOC(=O)C(=C)C`, `O=C(NCC(O)CO)c1c(I)c(C(=O)NCC(O)CO)c(I)c(N(CCO)C(=O)CO)c1I` (stereo not given) is lower in “activity change, negative = inhibition” value: -5.04% for the first, -12% for the second.

First: CCCC/C=C/C=C\C=O
Second: CN(CCOc1ccc(NS(C)(=O)=O)cc1)CCc1ccc(NS(C)(=O)=O)cc1
The “activity change, negative = inhibition” value of the first is lower: -2.58% for the first, 1.72% for the second.

Going from `Cc1ccc2c(c1)OCC(=O)CO2` to `Nc1ccc2cc(S(=O)(=O)O)cc(O)c2c1`, the “activity change, negative = inhibition” value rises from 2.39% to 3.79%.

First: NS(=O)(=O)c1cc2c(cc1Cl)CN(C1CCCCC1)C2=O
Second: C[C@H](N)[C@H](O)c1cccc(O)c1
The “activity change, negative = inhibition” value of the first is lower: 1.23% for the first, 6.01% for the second.

In the case of `CC(C)OC(=O)CCCCC(=O)OC(C)C`, the Potency is reported as 24.6 µM (active).

Going from `c1ccc2nccnc2c1` to `O=C(c1ccc(O)cc1)c1ccc(O)c(O)c1O`, the “activity change, negative = inhibition” value rises from 1.42% [at 81.1 µM] to 8.04% [at 81.1 µM].

Compared with `COc1ccc(Br)c(C)c1`, `CCC(C=O)CC` is higher in “activity change, negative = inhibition” value: -6.44% [at 81.1 µM] for the first, 6.84% [at 81.1 µM] for the second.

Going from `BrCCCCCBr` to `CCCCCCCCC(=O)Cl`, the “activity change, negative = inhibition” value falls from 0.533% [at 81.1 µM] to 0.238% [at 81.1 µM].

With `CCCCCCCC/C=C\CCCCCCCC(=O)OCCCC` the “activity change, negative = inhibition” value was -2.25% [at 29.1 µM].
